Screens as filed in PubChem BioAssay.
The full list was thinned out, with hits kept by preference.
nsP2pro inh: inhibitors of chikungunya virus nsP2 protease; Q8JUX6; FRET peptide cleavage, nsP2pro, fluorescence 1 h; Potency, µM (titrated, usually from 24.9 µM), inactives show top-dose activity change, negative = inhibition, usual class: inhibitors; 31,000 compounds, 1.1% hits; AID 1964107; also: nearly all actives have a fitted effect of over 60% in size
Target sequence (Q8JUX6 whole entry, looked up): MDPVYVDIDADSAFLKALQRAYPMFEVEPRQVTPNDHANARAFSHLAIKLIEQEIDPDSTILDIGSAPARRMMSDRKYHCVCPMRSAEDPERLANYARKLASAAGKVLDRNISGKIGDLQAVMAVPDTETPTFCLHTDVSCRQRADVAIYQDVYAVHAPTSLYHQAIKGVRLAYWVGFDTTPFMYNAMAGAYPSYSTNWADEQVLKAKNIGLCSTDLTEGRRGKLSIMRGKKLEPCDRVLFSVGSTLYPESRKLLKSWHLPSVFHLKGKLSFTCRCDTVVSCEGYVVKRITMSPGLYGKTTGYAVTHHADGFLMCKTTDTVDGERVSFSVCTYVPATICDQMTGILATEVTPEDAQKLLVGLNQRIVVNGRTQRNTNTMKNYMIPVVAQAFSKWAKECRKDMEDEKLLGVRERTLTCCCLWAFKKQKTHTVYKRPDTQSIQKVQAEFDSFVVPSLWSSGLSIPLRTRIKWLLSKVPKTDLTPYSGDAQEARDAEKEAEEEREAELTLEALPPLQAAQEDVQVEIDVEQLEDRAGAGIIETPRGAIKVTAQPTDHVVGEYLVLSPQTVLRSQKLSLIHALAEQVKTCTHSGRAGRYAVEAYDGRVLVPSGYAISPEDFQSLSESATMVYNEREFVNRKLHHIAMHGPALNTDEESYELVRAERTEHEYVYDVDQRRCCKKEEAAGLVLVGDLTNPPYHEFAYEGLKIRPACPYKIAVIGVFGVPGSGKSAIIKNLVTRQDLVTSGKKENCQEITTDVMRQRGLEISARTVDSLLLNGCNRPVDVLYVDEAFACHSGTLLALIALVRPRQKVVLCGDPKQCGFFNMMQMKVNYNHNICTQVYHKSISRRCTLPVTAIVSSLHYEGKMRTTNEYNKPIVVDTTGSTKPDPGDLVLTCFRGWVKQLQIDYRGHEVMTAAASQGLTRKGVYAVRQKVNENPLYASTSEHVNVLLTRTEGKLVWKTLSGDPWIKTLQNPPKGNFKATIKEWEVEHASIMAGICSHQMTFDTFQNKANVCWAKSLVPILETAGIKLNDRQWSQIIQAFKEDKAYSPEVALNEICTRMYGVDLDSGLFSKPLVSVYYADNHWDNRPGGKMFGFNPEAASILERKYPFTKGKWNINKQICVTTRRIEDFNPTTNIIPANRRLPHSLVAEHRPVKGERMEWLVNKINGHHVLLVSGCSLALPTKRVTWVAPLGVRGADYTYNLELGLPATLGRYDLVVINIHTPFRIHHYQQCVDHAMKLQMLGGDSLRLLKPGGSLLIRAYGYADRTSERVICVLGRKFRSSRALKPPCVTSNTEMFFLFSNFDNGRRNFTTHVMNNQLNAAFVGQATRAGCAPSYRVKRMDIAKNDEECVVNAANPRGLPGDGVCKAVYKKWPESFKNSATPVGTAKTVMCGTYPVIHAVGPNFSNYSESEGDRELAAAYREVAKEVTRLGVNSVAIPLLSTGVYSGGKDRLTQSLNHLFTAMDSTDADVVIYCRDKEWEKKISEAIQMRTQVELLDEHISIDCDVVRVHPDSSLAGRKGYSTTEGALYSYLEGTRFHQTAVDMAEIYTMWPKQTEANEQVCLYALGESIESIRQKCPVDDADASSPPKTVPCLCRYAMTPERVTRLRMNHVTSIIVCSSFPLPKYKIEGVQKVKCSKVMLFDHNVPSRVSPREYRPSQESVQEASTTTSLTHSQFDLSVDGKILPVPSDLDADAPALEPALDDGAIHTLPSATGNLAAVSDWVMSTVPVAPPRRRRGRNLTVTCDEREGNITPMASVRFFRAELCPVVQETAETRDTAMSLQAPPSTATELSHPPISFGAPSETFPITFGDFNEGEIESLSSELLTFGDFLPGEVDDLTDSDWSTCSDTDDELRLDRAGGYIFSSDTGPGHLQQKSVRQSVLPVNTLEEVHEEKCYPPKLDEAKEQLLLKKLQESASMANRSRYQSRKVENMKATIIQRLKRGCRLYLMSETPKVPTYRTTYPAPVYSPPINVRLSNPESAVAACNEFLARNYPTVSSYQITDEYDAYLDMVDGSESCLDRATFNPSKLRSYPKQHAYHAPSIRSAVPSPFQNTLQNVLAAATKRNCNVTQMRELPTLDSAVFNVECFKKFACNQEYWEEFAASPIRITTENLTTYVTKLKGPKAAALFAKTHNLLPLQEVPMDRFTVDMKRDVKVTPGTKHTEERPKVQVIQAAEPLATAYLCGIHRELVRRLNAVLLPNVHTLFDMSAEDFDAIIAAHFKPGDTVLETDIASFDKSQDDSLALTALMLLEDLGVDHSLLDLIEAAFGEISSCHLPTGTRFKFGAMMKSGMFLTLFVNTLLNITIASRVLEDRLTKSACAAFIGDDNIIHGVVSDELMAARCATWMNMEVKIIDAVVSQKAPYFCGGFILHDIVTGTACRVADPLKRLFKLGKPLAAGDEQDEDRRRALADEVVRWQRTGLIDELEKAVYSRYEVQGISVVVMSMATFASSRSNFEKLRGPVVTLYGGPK
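Purified recombinant nsP2pro (150 nM final) in 10 mM Tris-HCl pH 8.0 with 0.01% Tween 20 was preincubated 15 min at room temperature with compound (7 concentrations, up to 25 uM). FRET peptide 2 substrate (2.5 uM final) was then added; fluorescence was read after 1 h.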
nsP2 cell sec: cell-based CHIKV nsP2 protease inhibition, secondary; Potency, µM (series often up to 51.1 µM), inactives show top-dose activity change, negative = inhibition, actives largely listed as inhibitors; 450 compounds, 10% hits; shares compounds with nsP2pro inh; cell-based CHIKV nsP2 protease reporter assay; AID 1964100; also: nearly all actives have a fitted effect of over 70% in size
NSP2 full ctr: inhibits full-length CHIKV NSP2 enzyme; Full-length CHIKV NSP2 protease enzymatic counterscreen; 410 compounds, 39% hits; AID 1964101; shares compounds with nsP2pro inh; Potency, µM (top dose mostly 50.7 µM), for the others: top-dose activity change, negative = inhibition, hits mostly inhibitors; also: nearly all actives have a fitted effect of over 65% in size
Furin counterscr: selectivity counter-screen for CHIKV nsP2 protease inhibitors: human furin; 410 compounds, 6% hits; Potency, µM (doses to about 50.6 µM), inactives show top-dose activity change, negative = inhibition, hits mostly inhibitors; shares compounds with nsP2pro inh; Recombinant human furin enzymatic counterscreen, fluorogenic substrate
nsP2 NS23 pep: blocks CHIKV nsP2 protease cleavage of endogenous NS2/3 peptide; Purified CHIKV nsP2 protease, endogenous NS2/3 peptide cleavage; 410 compounds, 34% hits; Potency, µM (top dose mostly 51 µM), for inactives: top-dose activity change, negative = inhibition, actives largely listed as inhibitors; shares compounds with nsP2pro inh; also: nearly all actives have a fitted effect of over 55% in size
Papain cs: inhibits papain in a CHIKV nsP2 protease selectivity counterscreen. shares compounds with nsP2pro inh. purified papain protease activity, enzymatic inhibition. Potency, µM (series often up to 51 µM), inactives show top-dose activity change, negative = inhibition, actives largely listed as inhibitors. 410 compounds, 5% hits. AID 1964104
nsP2pro conf qHTS: CHIKV nsP2 protease inhibition, confirmatory qHTS; shares compounds with nsP2pro inh; CHIKV nsP2 protease enzymatic activity, qHTS; Potency, µM (highest dose often 25.5 µM), for the others: top-dose activity change, negative = inhibition, actives largely listed as inhibitors; 410 compounds, 43% hits; also: nearly all actives have a fitted effect of over 75% in size
HCV NS3 counter: selectivity counter-screen for CHIKV nsP2 protease inhibitors: HCV NS3/4A. shares compounds with nsP2pro inh. HCV NS3/4A protease biochemical counterscreen. Potency, µM (series often up to 50.9 µM), usual class: inhibitors. 410 compounds, 20% hits. AID 1964106; also: nearly all actives have a fitted effect of over 55% in size
An asterisk follows results filed as active; i = inactive; ? = inconclusive; [ ] = another dose, or the depositor's remark. Calls follow the shape of the full dose curve. % is scaled to controls: 0 for no effect and ±100 for the full control effect; potency is read from the fitted curve at half-maximal effect.

SMILES	nsP2pro inh	others
CCOc1ccc(CCNC(=O)C2=C(C)OCCO2)cc1OCC	4.0%
Cc1ccccc1S(=O)(=O)N1CCc2cc(-c3nc(NC(=O)Cc4ccc5c(c4)OCO5)sc3C)ccc21	-12.6%
O=C(NCCc1ccc(O)c(O)c1)c1cc2sccc2n1Cc1ccccc1	i
COCCCNC(=O)c1cnn(-c2ccc(F)cc2F)c1C1CCNCC1	51.7%	nsP2 cell sec=5.4%;NSP2 full ctr=16.3µM*;Furin counterscr=-5.9%;nsP2 NS23 pep=?;Papain cs=-4.0%;nsP2pro conf qHTS=?;HCV NS3 counter=?
O=C(Nc1ccc(-c2nc3ccccc3[nH]2)cc1)c1ccc2sccc2c1	-10.7%
CCC(C(=O)O)[C@H]1CC[C@H](C)[C@H]([C@@H](C)[C@H](O)[C@H](C)C(=O)[C@H](CC)[C@H]2OC3(C=C[C@@H](O)[C@]4(CC[C@@](C)([C@H]5CC[C@](O)(CC)[C@H](C)O5)O4)O3)[C@H](C)C[C@@H]2C)O1 (some centres undefined)	-4.3%
CCCCCCCCCC(=O)O	-15.7%
COc1cc(-c2nc(Nc3ccc(F)c(F)c3)c3ccccc3n2)c(F)cn1	3.1%
CCCCCCCCN=C(N)NC(N)=NCc1ccc(Cl)c(Cl)c1	98.2%
CC(C)(C)OC(=O)N1CCC(c2c(C(=O)NCCN3CCc4ccccc4C3)cnn2-c2ccc(F)cc2F)CC1	-2.7%
CCCNC(=O)CN1CCN(c2ccc(NC(=O)c3ccc(OC)cc3)cc2C(=O)O)CC1	4.47µM*	nsP2 cell sec=?;NSP2 full ctr=4.11µM*;Furin counterscr=?;nsP2 NS23 pep=13µM*;Papain cs=2.4%;nsP2pro conf qHTS=7.11µM*;HCV NS3 counter=2.91µM*
O=C(CCCCCCSc1ccc2ccccc2c1)NO	29.4%
O=C(Nc1ccc(-c2nc3ccccc3[nH]2)cc1)c1ccc2ncccc2c1	-0.4%
COc1ccc(-n2ncc3c2CCCC3NC(=O)c2cnc(C)cn2)cc1 (centres undefined)	-6.8%
Cc1ccc(OCCC2CCN(C(=O)c3cc(CN4CCOCC4)on3)C2)cc1 (centres undefined)	2.5%
CCC(=O)N1CCCCCCNC(=O)[C@@H]2C[C@@H](C(=O)N3CCN(c4ccccn4)CC3)C[C@@H]21	-0.3%
O=C(O)c1ccc(N2C(=O)/C(=C/c3ccc(-c4ccc([N+](=O)[O-])cc4)o3)C=C2c2ccccc2)cc1	7.85µM*	nsP2 cell sec=-17.8%;NSP2 full ctr=?;Furin counterscr=-18.2%;nsP2 NS23 pep=-15.4%;Papain cs=18.3µM*;nsP2pro conf qHTS=-26.1%;HCV NS3 counter=i
CCCOC(=O)c1ccccc1	-4.3%
Cc1cccc(C(=O)Nc2ccc3ncnc(N4CCCCC4)c3c2)c1	33.7%
COc1cccc(-c2nc3cc(SC)ccc3cc2CN(C)Cc2ccno2)c1	4.9%
CC(C)(C)c1ccnc(N[C@H]2CO[C@H]3[C@@H]2OC[C@@H]3NC(=O)c2ccco2)n1	-8.2%[39.2 µM]
O=c1cc(-c2ccc(O)c(O)c2)oc2c([C@@H]3O[C@H](CO)[C@@H](O)[C@H](O)[C@H]3O)c(O)cc(O)c12	-2.9%
CCCS(=O)(=O)NC[C@H]1C[C@@H]2CCN1C[C@@H]2c1cc(C(CC)CC)nc(-c2ccncc2)n1	-12.3%
CCCCC1(CCCC)CN(c2ccccc2)c2cc(SC)c(OCC(=O)N[C@@H](C(=O)N[C@@H](CC)C(=O)O)c3ccc(O)cc3)cc2S(=O)(=O)N1	196.0%
Cc1ccnc(NC(=S)N2CCN(c3ccc(Cl)cc3Cl)CC2)c1	i
SMILES	nsP2pro inh	others
N=c1sc2c(n1CC(=O)c1ccc([N+](=O)[O-])cc1)CCCC2	-7.6%
COCC1CN(Cc2ccc(Br)s2)CC12CCNCC2 (centres undefined)	?	nsP2 cell sec=?;NSP2 full ctr=?;Furin counterscr=-14.4%;nsP2 NS23 pep=?;Papain cs=-2.6%;nsP2pro conf qHTS=?;HCV NS3 counter=?
O=C(Nc1nc(-c2ccccc2)cs1)c1ccncc1NS(=O)(=O)c1cccs1	1.2%
C#CCOc1cccc(-c2nnc3n2N=C(c2ccc(OC)c(OCC(C)=O)c2)CS3)c1	i
CCOC(=O)c1c(NC(=O)COc2ccccc2)sc(C(C)=O)c1C	19.7%
Cc1ccc([S+](=O)([O-])N2CCCCC23Cc2ccccc2NC3=O)cc1 (centres undefined)	i
COc1cccc2sc(N(Cc3cccnc3)C(=O)C3COc4ccccc4O3)nc12 (centres undefined)	-16.2%
Cc1nnc(-c2cnn(C)c2N)n1CCCc1ccncc1	0.2%
Cc1ccc(NC(=O)CSc2nc(-c3cccs3)nc3cc(=O)[nH]n23)cc1C	-6.9%
O=C1c2ccccc2C(=O)N1Cc1ccccc1	-5.3%
CNc1oc(-c2cccc3ccccc23)nc1C(=O)Nc1cccc(C#N)c1	-7.7%
C[C@H]1C[C@H]2[C@H]3CCC4=CC(=O)C=C[C@]4(C)[C@@]3(F)[C@@H](O)C[C@]2(C)[C@@]1(OC(=O)c1ccccc1)C(=O)CO	4.0%
CNc1ncc(-c2ccc3c(=O)c(C(=O)O)cn(C4CC4)c3c2C)cc1C	-5.0%[5.1 µM]
O=[N+]([O-])c1cc(Cl)ccc1S(=O)(=O)N1CCN(Cc2ccccc2)CC1	-6.8%
CCOc1cc(C)c(C(C)C)cc1S(=O)(=O)n1ccnc1CC	-18.9%
O=C(Nc1ccc(S(=O)(=O)Nc2nccs2)cc1)C1CCC2(CC1)CC2	0.9%
C=C1CC23CC1CCC2C12OC(=O)C(C)(C(O)C(O)C1O)C2C3C(=O)O (centres undefined)	?	nsP2 cell sec=3.3%[33.5 µM];NSP2 full ctr=?;Furin counterscr=-3.7%[33.5 µM];nsP2 NS23 pep=-22.3%[33.5 µM];Papain cs=-10.7%[33.5 µM];nsP2pro conf qHTS=?;HCV NS3 counter=i
O=[N+]([O-])c1ccc(S(=O)(=O)N2CCN(c3ccnc4cc(Cl)ccc34)CC2)c([N+](=O)[O-])c1	?	nsP2 cell sec=5.62µM*;NSP2 full ctr=?;Furin counterscr=-9.6%;nsP2 NS23 pep=4.11µM*;Papain cs=-17.1%;nsP2pro conf qHTS=?;HCV NS3 counter=i
CCCS(=O)(=O)c1ncc(Cl)c(C(=O)N(Cc2ccccc2)Cc2ccco2)n1	5.62µM*	nsP2 cell sec=4.61µM*;NSP2 full ctr=18.3µM*;Furin counterscr=-13.2%;nsP2 NS23 pep=6.51µM*;Papain cs=-0.6%;nsP2pro conf qHTS=4.49µM*;HCV NS3 counter=?
COC1(C[S@@](=O)c2ccccc2)CCN(CCc2c[nH]c3ccc(F)cc23)CC1	?	nsP2 cell sec=49.4%;NSP2 full ctr=-8.8%;Furin counterscr=-1.7%;nsP2 NS23 pep=-17.6%;Papain cs=-0.3%;nsP2pro conf qHTS=-18.3%;HCV NS3 counter=i
Cc1ccc(S(=O)(=O)c2nc(S(=O)(=O)c3ccc(C)cc3)c(NC(C)C)s2)cc1	-12.7%
CC1CCCC(C)N1C(=S)Nc1cccc(C(F)(F)F)c1 (centres undefined)	-1.0%
